# Source: PubChem BioAssay
# Compounds with a hit are over-represented: about 21% of the library has one in this group of screens.
# RORgamma inh: qHTS for inhibitors of ROR gamma transcriptional activity; Drosophila S2 Gal4-RORgamma UAS-luciferase reporter, 20 h; Potency, µM (top dose mostly 53.6 µM), inactives show at the top dose activity change, negative = inhibition, actives largely listed as inhibitors; 310,000 tested, 5.4% active; AID 2551, 2010; note: potency is the fitted concentration of half-maximal effect; nearly all actives have a fitted effect of over 60% in size
# Target sequence (P51450 whole entry, looked up, the tested form may be a part): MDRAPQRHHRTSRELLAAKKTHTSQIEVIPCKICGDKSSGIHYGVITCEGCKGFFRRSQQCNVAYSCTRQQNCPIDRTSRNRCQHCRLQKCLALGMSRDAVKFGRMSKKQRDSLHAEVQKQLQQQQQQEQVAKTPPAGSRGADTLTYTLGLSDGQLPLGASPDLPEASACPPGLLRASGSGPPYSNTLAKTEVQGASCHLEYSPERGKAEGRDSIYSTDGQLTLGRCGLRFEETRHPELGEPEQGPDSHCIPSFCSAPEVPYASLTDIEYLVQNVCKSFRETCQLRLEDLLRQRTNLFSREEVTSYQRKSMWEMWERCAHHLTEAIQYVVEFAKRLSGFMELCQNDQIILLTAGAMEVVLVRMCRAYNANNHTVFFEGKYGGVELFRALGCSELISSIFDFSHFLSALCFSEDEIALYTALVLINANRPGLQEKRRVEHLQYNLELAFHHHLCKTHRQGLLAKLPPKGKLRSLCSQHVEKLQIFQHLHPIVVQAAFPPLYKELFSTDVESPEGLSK
#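 Schneider cells (Drosophila), stable Gal4 DBD–ROR gamma + UAS-luc; 1 hr cmpd preincubation; Cu2+ induction 700 uM final; 20 hr ambient; luminescence.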
# DT40 TDP1 CPT: qHTS for Inhibitors of human tyrosyl-DNA phosphodiesterase 1 (TDP1): qHTS in cells in presence of CPT. 420,000 tested, 12% active. AID 686979, 2013. chicken DT40 Tdp1-/-;hTDP1 cells + 20 nM CPT, ATP luminescence, 48 h. Potency, µM (highest dose often 46.2 µM), inactives show top-dose activity change, negative = growth inhibition, most hits filed as inhibitors; note: potency is the fitted concentration of half-maximal effect; nearly all actives have a fitted effect of over 55% in size
#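 Cell growth measured by CellTiter-Glo luminescence after a minimum 48 h, 37 C compound exposure with 20 nM CPT in Tdp1-knockout DT40 cells stably expressing hTDP1, seeded 400/well; qHTS titration format.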
# IL1B secr inh: qHTS for Inhibitors of Inflammasome Signaling: IL-1-beta AlphaLISA Primary Screen | THP-1 LPS/ATP IL-1B secretion, AlphaLISA, 16 h; active compounds read low | activity change, % at 57.5 µM | 360,000 tested, 4.7% active; in the data active = activity change below about -50%; inconclusive = mostly about -30% to -49%
#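 Secreted IL-1B measured by AlphaLISA bead assay after 16 h compound exposure of THP-1 cells; compounds (final up to 57.5 uM) added 1 h before LPS (250 ng/mL) and ATP (1.25 mM) stimulation; lower signal means less secretion.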
# TDP1 cell noCPT: qHTS for Inhibitors of human tyrosyl-DNA phosphodiesterase 1 (TDP1): qHTS in cells in absence of CPT; 420,000 tested, 15% active; DT40 Tdp1-/- hTDP1 cells, no CPT, ATP luminescence, 48 h; Potency, µM (highest dose often 46.2 µM), inactives show at the highest dose activity change, negative = growth inhibition, most hits filed as inhibitors; note: potency is the fitted concentration of half-maximal effect; nearly all actives have a fitted effect of over 55% in size
#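 No-CPT arm: Tdp1-/-;hTDP1 DT40 cells (400/well) plus compounds, incubated ≥48 hr at 37 °C. Readout CellTiter-Glo luminescence.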
# ELG1 DNA repair: qHTS screen for small molecules that inhibit ELG1-dependent DNA repair in human embryonic kidney (HEK293T) cells expressing luciferase-tagged ELG1; HEK293T ELG1-luciferase reporter, luminescence, 16 h; DNA damage induced by 5-fluorouridine; Potency, µM (series often up to 46.1 µM), for the others: top-dose activity change, negative = inhibition, most hits filed as inhibitors; 330,000 tested, 2.3% active; AID 504467, 2011; note: potency is the fitted concentration of half-maximal effect; nearly all actives have a fitted effect of over 55% in size
#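 Overnight (16 hr) co-exposure of 2,000 cells/well to 5-fluorouridine and compound at 37 °C preceded detection. Luciferase was quantified via ONE-Glo luminescence; loss of signal denotes inhibition.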
# Gal4-VP16 FLuc: VP16 counterscreen qHTS for inhibitors of ROR gamma transcriptional activity; Drosophila S2 Gal4-VP16 UAS-luciferase, luminescence, 20 h; Potency, µM (doses to about 53.6 µM), for inactives: at the highest dose activity, negative = inhibition, actives largely listed as inhibitors; 310,000 tested, 3.5% active;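 note: Gal4-VP16 expression switched on by copper sulfate through the metallothionein promoter; potency is the fitted concentration of half-maximal effect; nearly all actives have a fitted effect of over 50% in size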
# Active calls of the source: *; ? = inconclusive; . = no result shown; [ ] = remark or other dose. Unless noted, calls come from the whole dose curve; as a rule, active = well fitted curve in the direction sought with a large enough effect; inconclusive = small, poorly fitted or top-dose-only effect, or another doubt; inactive = no such curve, though single readings can be large; an effect the other way counts as inactive or inconclusive. % is set by controls: 0 for no effect and ±100 for the full control effect.
SMILES,RORgamma inh,DT40 TDP1 CPT,IL1B secr inh,TDP1 cell noCPT,ELG1 DNA repair,Gal4-VP16 FLuc
Cc1cccc(NC(=O)c2cc([N+](=O)[O-])ccc2N2CCOCC2)c1C,.,-5%,14,-16%,.,.
Cc1nn(-c2ccccn2)c2c1-c1nc(N)ncc1CC2,-31%,?,-1,?,?,-14%
Cc1cccc(/C=N/NC(=O)c2c(-c3ccccc3)noc2C)c1O,4µM*,18µM*,135,2.9µM*,-19%,6.3µM*
O=C(NC1CCN(C(=O)N2c3ccccc3Sc3ccccc32)CC1)c1ccco1,5%,?,-8,21µM*,23µM*,?
Cc1nn(-c2ccccc2)c2c1N(CCCC(=O)NCc1ccc(OC(C)C)cc1)C(=O)CS2,.,15µM*,.,7.3µM*,.,.
COc1ccc(Nc2nc(N)c([N+](=O)[O-])c(NCCO)n2)cc1,33%,-2%,.,-24%,0%,11%
COc1nc(N/N=C/c2ccc(-c3cccc([N+](=O)[O-])c3)o2)nc(N2CCOCC2)n1,-8%,.,.,.,2.3µM*,-2%
COc1ccc(-c2c3c(=O)n(C)c(=O)n(C)c3c3n2-c2ccccc2NC3c2ccco2)cc1 (stereo unspecified),.,15µM*,.,?,.,.
CCOc1cccc(/C=N/Nc2ccc(S(=O)(=O)N(CC)CC)cn2)c1O,1µM*,0.16µM*,52,0.58µM*,-11%,3.2µM*
CNC(=S)Nc1ccc2nc(C)c(C)nc2c1,24%,-15%,16,-7%,17%,-6%
CC(C)(C)n1nnnc1C(c1ccnc2ccccc12)N1CCN(C/C=C/c2ccccc2)CC1 (stereo unspecified),.,16µM*,11,16µM*,.,.
Cc1cccc(-c2c3c(nc4c2c(=O)n(C)c(=O)n4C)-c2ccccc2C3O)c1 (stereo unspecified),.,5.8µM*,7,4.6µM*,.,.
CCOc1ccccc1NC(=S)N1CCN(c2ccc(O)cc2)CC1,-15%,?,26,?,?,17%
COc1ccc(S(=O)(=O)Nc2cc3[nH]c(=O)oc3cc2C)cc1,41%,?,19,?,-16%,-3%
CC(/C=N/NC(=O)c1cc(-c2ccccc2)nc2ccccc12)=C\c1ccco1,-11%,2.3µM*,-12,0.73µM*,?,6%
CC(=O)Nc1cc(C(=O)N2CCCC2)ccc1Sc1ccc(C)cc1,12%,?,11,?,?,-3%
CN(C)S(=O)(=O)c1cccc(NC(=O)C2CCN(S(=O)(=O)c3cccs3)CC2)c1,.,?,-6,?,21µM*,.
Cc1ccc(NC(=O)c2sccc2SCc2cccc(C(F)(F)F)c2)cc1,-6%,18µM*,-12,18µM*,0%,5%
Cc1ccc(NC(=O)CN2CCN(S(=O)(=O)c3ccc4c(c3)OCCO4)CC2)c(C)c1,.,-28%,15,?,.,.
COc1ccc(C2NC(=O)CCC2[N+](=O)[O-])cc1 (stereo unspecified),-24%[1.91 µM],19%,12,1%,2%,1%
Cc1ccc(S(=O)(=O)Cc2ccc(C(=O)NC3CCCCCC3)o2)cc1,23%,?,2,?,-8%,6%
Cc1ccc(OCc2nc3ccccc3n2C(C)C(=O)Nc2c(C)cccc2C)cc1 (stereo unspecified),.,?,-21,18µM*,.,.
O=C1CCCC(O)=C1N=Nc1c(Cl)cc(Cl)cc1Cl,11µM*,?,-8,?,15%,?
Cc1ccc(C)c(NCCCCCCCC(=O)O)c1,.,-19%,38,2%,.,.
CN(c1ccccc1)S(=O)(=O)c1ccc(NC(=O)c2ccccc2)cc1,?,-22%,?,?,?,-17%
SMILES,RORgamma inh,DT40 TDP1 CPT,IL1B secr inh,TDP1 cell noCPT,ELG1 DNA repair,Gal4-VP16 FLuc
CCOc1ccccc1NC(=O)c1ccccc1NC(=O)c1ccco1,23%,5%,-1,?,2%,-9%
CC(CC(=O)Nc1ccc2c(c1)c(=O)n(C)n2-c1ccccc1)c1ccccc1 (stereo unspecified),.,5.2µM*,73,5.2µM*,.,.
COc1ccccc1CN1CCc2c([nH]c3ccccc23)C1,-41%,?,8,?,-3%,13%
O=C(c1c(F)cccc1F)N(C1CCCCC1)C1CCCCC1,48%,?,48,18µM*,-9%,-21%
O=C1OC(c2ccccc2)Cc2cc(C(=O)N3CCN(c4ccc(F)cc4)CC3)ccc21 (stereo unspecified),.,18µM*,-13,?,-15%,.
CC(C(=O)Nc1cc([N+](=O)[O-])ccc1Cl)N1CCN(c2ccccc2O)CC1 (stereo unspecified),-3%,?,6,13µM*,?,-6%
CCOc1ccc(CCN2C(=S)N([C@@H](CC(C)C)CN3CCCC3CN3C(=S)NC[C@@H]3Cc3ccc(O)cc3)C[C@@H]2Cc2ccccc2)cc1 (stereo partly specified),.,16µM*,?,?,.,.
CCCCN1C(Nc2ccccc2)=NC[C@@H]1C,.,-16%,11,-3%,7%,.
Cc1ccc(NS(=O)(=O)c2cccc(C(=O)NCCc3c[nH]c4ccccc34)c2)c(C)c1,?,?,-78*,?,?,22µM*
COc1ccc(-c2nc3n(n2)C(c2ccccc2F)C(C(=O)Nc2cccnc2)=C(C)N3)cc1OC (stereo unspecified),.,?,.,-92%,.,.
COc1cccc(/C=N/NC(=O)C(=O)NCc2cccnc2)c1O,11µM*,?,34,?,-6%,?
Cc1cc(NS(=O)(=O)c2ccc(NC(=O)c3ccc([N+](=O)[O-])s3)cc2)nc(C)n1,.,-27%,-53*,1%,?,.
COc1cc(/C=N/NC(=O)c2cccc([N+](=O)[O-])c2)cc(OC)c1O,-18%,-23%,-4,?,17%,8%
CC(=O)c1ccc(N2CCN(c3ccnc4cc(Cl)ccc34)CC2)cc1,-13%,?,-4,3.7µM*,-1%,-9%
Cc1ccc(CCNC(=O)C2CCCN(c3ncnc4c3nc3n4CCCCC3)C2)cc1 (stereo unspecified),2%,?,16,-19%,-4%,13%
